For 38 molecules, growth inhibition results are on record in PubChem BioAssay (NCI).

Compounds without any hit were thinned out: in the full panel of roughly 79,000, 15% have a hit. A number with no mark means an inactive call. Active and inactive are the calls of the source. No stated cut-off is given here; in the data, active means growth inhibition above about 70%; inactive means the rest.

A short description of one test: NCI Yeast Anticancer Drug Screen. Data for the wt2 strain (AID 169).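 Further: 0% = growth of vehicle-treated yeast cultures.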 The following applies: S. cerevisiae wt2 strain growth inhibition; at 11.0 µM; stronger effect = higher value. A digest of the protocol: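 Genetically defined yeast strains from a DNA-repair/cell-cycle panel were used. Compound-exposed yeast growth was measured, and the inhibition was calculated relative to vehicle treatment.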
Consider `O=[N+]([O-])c1cc[n+]([O-])cc1`, for which the growth inhibition is -3%.

As to `CC1(C)CC(=O)C(/C=N/c2nc(-c3ccccc3)cs2)=C(O)C1`, the growth inhibition was 7%.

Regarding `Nc1nc(N)c2nc(CNc3ccc(C(=O)NC(CCC(=O)O)C(=O)O)cc3F)cnc2n1` (stereo unspecified), the growth inhibition is -21%.

Take `COC(=O)CC1(O)C(/C=C/c2ccccc2)C(C(=O)OC)C(=O)C(C(=O)OC)C1C(=O)OC` (stereo unspecified): the growth inhibition is 0%.

Regarding `CC(C)(C)c1ccc(NS(=O)(=O)c2ccc(N)cc2)cc1`, the growth inhibition was 1%.

Consider `CCN(CC)CCNc1ccc([N+](=O)[O-])c2nc3ccccc3c(N)c12`, for which the growth inhibition was -2%.

As to `CCCCN(CCCC)C(=O)/C=C/c1ccccc1`, the growth inhibition is 12%.

Regarding `O=c1[nH]c(-c2ccccc2)nc2c1sc1nc3ccccc3n12`, the growth inhibition was -6%.

Consider `O=[N+]([O-])c1ccc2c(c1)/C(=N/N=C1c3ccccc3Cc3ccccc31)c1cc([N+](=O)[O-])cc([N+](=O)[O-])c1-2`, for which the growth inhibition is 98% (active).

`CC(C)C(C)/C=C\C(C)C1CCC2C3=CC=C4CC(O)CCC4(C)C3CCC21C` (stereo unspecified): the growth inhibition is 1%.

In the case of `O=C1Nc2ccc(Br)cc2C1=Nc1ccc2c(c1)OCO2`, the growth inhibition is -22%.

Turning to `CCCCOCn1c(=O)[nH]c(=O)c2cc(Br)ccc21`, the growth inhibition was -21%.

As to `Cc1ccc(S/C(=C\C(=O)O)c2ccccc2)cc1`, the growth inhibition was -7%.

In the case of `O=[N+]([O-])/C=C/c1cc(Cl)c(/C=C/[N+](=O)[O-])cc1Cl`, the growth inhibition was 68%.

`Cc1cc(S(=O)(=O)Nc2nnc3cnc4ccccc4n23)c(S)cc1Cl`: the growth inhibition was 4%.

Consider `O=C(/C=C/c1cc(Cl)cc(Cl)c1O)c1cccc(O)c1`, for which the growth inhibition is 89% (active).

In the case of `NC1CCCCC1N.Nc1c(N=Nc2ccc(-c3ccc(N=Nc4cc(S(=O)(=O)[O-])c5ccccc5c4N)cc3)cc2)cc(S(=O)(=O)[O-])c2ccccc12.[OH3+].[OH3+].[Pt+4]`, the growth inhibition was 86% (active).

For `COC(=O)CCC(NC(=S)N/N=C(\C)c1ccccn1)C(=O)OC` (stereo unspecified), the growth inhibition is -3%.

In the case of `NC(=O)C(=O)NNc1ccccc1`, the growth inhibition was 34%.

With `COc1cc(C2SCC(=O)N2c2ccc(-c3ccc(-n4c(-c5ccccc5)nc5ccccc5c4=O)cc3)cc2)ccc1O` (stereo unspecified), the growth inhibition is -2%.

As to `COc1ccc(/C=C/c2sc3ccccc3[n+]2CCCCI)cc1OC`, the growth inhibition is -6%.

Turning to `Cc1c(C(C)C)cc(OCCO)cc1C(C)C`, the growth inhibition is -6%.

As for `Cc1cc(NCCCCCCCCNc2cc(C)nc3cc(N)ccc23)c2ccc(N)cc2n1`, the growth inhibition is 55%.

With `C=C(Cl)COC(=O)Nc1cccc(Cl)c1`, the growth inhibition is 1%.

As to `CC(=O)OC1CC2C(C)(C)C(=O)C=C[C@]2(C)C2CCC3(C)C(=CCC3[C@H](CO)C[C@H](O)C(=O)C(C)(C)O)[C@]12C` (stereo partly specified), the growth inhibition is 50%.

`COc1ccc(/C=C/C(=O)c2ccccc2)cc1OC`: the growth inhibition is -34%.

As to `COc1c(O)c(C=O)c(Br)c(C=O)c1O`, the growth inhibition is 5%.

Consider `O=[N+]([O-])c1cc(Cl)cnc1Br`, for which the growth inhibition was 2%.

Consider `Cc1ccc2c(c1)C1(SC(C)C(=O)N1c1ccc(Cl)cc1)C(=O)N2` (stereo unspecified), for which the growth inhibition is 8%.

Take `COc1cc(CSc2ccc(O)cc2)cc(O)c1O`: the growth inhibition was 0%.

`Cc1ccc2c3ccc4c(c3n(C)c2c1)C(=O)C=CC4=O`: the growth inhibition is -30%.

As to `O=C(Nc1ccc(Cl)cc1)Nc1nnc2nc(C(C(=O)c3cccc([N+](=O)[O-])c3Cl)c3nc4nnc(NC(=O)Nc5ccc(Cl)cc5)n4[nH]c3=O)c(=O)[nH]n12`, the growth inhibition is -2%.

As to `O=C(O)C1CC(c2ccccc2)=NN1c1ccccc1` (stereo unspecified), the growth inhibition is -36%.

As to `CCCCc1ccc(-n2c(C)c(COC(=O)NC)c(COC(=O)NC)c2C)cc1`, the growth inhibition is 5%.

Consider `CCC(=O)c1cc(C(=O)C(=S)SC)cc(C(=O)C(=S)SC)c1`, for which the growth inhibition was 98% (active).

Take `CCn1c(O)c(C=Nc2ccccc2)s/c1=N/Nc1nc(-c2ccccc2)cs1`: the growth inhibition is -1%.

In the case of `Cc1ccccc1N=C(NO)c1ccccc1`, the growth inhibition was -4%.

Turning to `Cc1nc2ccccc2nc1NNc1ccccc1`, the growth inhibition was 14%.

Staying with this test, now noted: S. cerevisiae wt2 strain growth inhibition; at 33.0 µM; stronger effect = higher value.
As to `O=[N+]([O-])c1cc[n+]([O-])cc1`, the growth inhibition is -11%.

Turning to `CC1(C)CC(=O)C(/C=N/c2nc(-c3ccccc3)cs2)=C(O)C1`, the growth inhibition was 36%.

As for `Nc1nc(N)c2nc(CNc3ccc(C(=O)NC(CCC(=O)O)C(=O)O)cc3F)cnc2n1` (stereo unspecified), the growth inhibition is 2%.

Turning to `COC(=O)CC1(O)C(/C=C/c2ccccc2)C(C(=O)OC)C(=O)C(C(=O)OC)C1C(=O)OC` (stereo unspecified), the growth inhibition is -1%.

With `CC(C)(C)c1ccc(NS(=O)(=O)c2ccc(N)cc2)cc1`, the growth inhibition is 4%.

Take `CCN(CC)CCNc1ccc([N+](=O)[O-])c2nc3ccccc3c(N)c12`: the growth inhibition was -3%.

In the case of `CCCCN(CCCC)C(=O)/C=C/c1ccccc1`, the growth inhibition is 47%.

Turning to `O=c1[nH]c(-c2ccccc2)nc2c1sc1nc3ccccc3n12`, the growth inhibition was 19%.

Regarding `O=[N+]([O-])c1ccc2c(c1)/C(=N/N=C1c3ccccc3Cc3ccccc31)c1cc([N+](=O)[O-])cc([N+](=O)[O-])c1-2`, the growth inhibition is 98% (active).

Turning to `CC(C)C(C)/C=C\C(C)C1CCC2C3=CC=C4CC(O)CCC4(C)C3CCC21C` (stereo unspecified), the growth inhibition was 1%.

As for `O=C1Nc2ccc(Br)cc2C1=Nc1ccc2c(c1)OCO2`, the growth inhibition was -34%.

As to `CCCCOCn1c(=O)[nH]c(=O)c2cc(Br)ccc21`, the growth inhibition was -19%.

In the case of `Cc1ccc(S/C(=C\C(=O)O)c2ccccc2)cc1`, the growth inhibition was -3%.

Consider `O=[N+]([O-])/C=C/c1cc(Cl)c(/C=C/[N+](=O)[O-])cc1Cl`, for which the growth inhibition is 91% (active).

Turning to `Cc1cc(S(=O)(=O)Nc2nnc3cnc4ccccc4n23)c(S)cc1Cl`, the growth inhibition is 14%.

For `O=C(/C=C/c1cc(Cl)cc(Cl)c1O)c1cccc(O)c1`, the growth inhibition is 98% (active).

Consider `NC1CCCCC1N.Nc1c(N=Nc2ccc(-c3ccc(N=Nc4cc(S(=O)(=O)[O-])c5ccccc5c4N)cc3)cc2)cc(S(=O)(=O)[O-])c2ccccc12.[OH3+].[OH3+].[Pt+4]`, for which the growth inhibition is 90% (active).

Consider `COC(=O)CCC(NC(=S)N/N=C(\C)c1ccccn1)C(=O)OC` (stereo unspecified), for which the growth inhibition was 51%.

Regarding `NC(=O)C(=O)NNc1ccccc1`, the growth inhibition is 60%.

For `COc1cc(C2SCC(=O)N2c2ccc(-c3ccc(-n4c(-c5ccccc5)nc5ccccc5c4=O)cc3)cc2)ccc1O` (stereo unspecified), the growth inhibition was -2%.

For the molecule `COc1ccc(/C=C/c2sc3ccccc3[n+]2CCCCI)cc1OC`, the growth inhibition is 26%.

For the molecule `Cc1c(C(C)C)cc(OCCO)cc1C(C)C`, the growth inhibition is -10%.

As to `Cc1cc(NCCCCCCCCNc2cc(C)nc3cc(N)ccc23)c2ccc(N)cc2n1`, the growth inhibition was 97% (active).

As to `C=C(Cl)COC(=O)Nc1cccc(Cl)c1`, the growth inhibition is 39%.

For the molecule `CC(=O)OC1CC2C(C)(C)C(=O)C=C[C@]2(C)C2CCC3(C)C(=CCC3[C@H](CO)C[C@H](O)C(=O)C(C)(C)O)[C@]12C` (stereo partly specified), the growth inhibition is 86% (active).

As for `COc1ccc(/C=C/C(=O)c2ccccc2)cc1OC`, the growth inhibition is 38%.

In the case of `COc1c(O)c(C=O)c(Br)c(C=O)c1O`, the growth inhibition is 30%.

In the case of `O=[N+]([O-])c1cc(Cl)cnc1Br`, the growth inhibition is 5%.

Turning to `Cc1ccc2c(c1)C1(SC(C)C(=O)N1c1ccc(Cl)cc1)C(=O)N2` (stereo unspecified), the growth inhibition is 98% (active).

Turning to `COc1cc(CSc2ccc(O)cc2)cc(O)c1O`, the growth inhibition is -1%.

In the case of `Cc1ccc2c3ccc4c(c3n(C)c2c1)C(=O)C=CC4=O`, the growth inhibition is -29%.

For `O=C(Nc1ccc(Cl)cc1)Nc1nnc2nc(C(C(=O)c3cccc([N+](=O)[O-])c3Cl)c3nc4nnc(NC(=O)Nc5ccc(Cl)cc5)n4[nH]c3=O)c(=O)[nH]n12`, the growth inhibition is -2%.

Consider `O=C(O)C1CC(c2ccccc2)=NN1c1ccccc1` (stereo unspecified), for which the growth inhibition was 0%.

On to `CCCCc1ccc(-n2c(C)c(COC(=O)NC)c(COC(=O)NC)c2C)cc1`, for which the growth inhibition was 98% (active).

As for `CCC(=O)c1cc(C(=O)C(=S)SC)cc(C(=O)C(=S)SC)c1`, the growth inhibition is 98% (active).

Consider `CCn1c(O)c(C=Nc2ccccc2)s/c1=N/Nc1nc(-c2ccccc2)cs1`, for which the growth inhibition is 2%.

Consider `Cc1ccccc1N=C(NO)c1ccccc1`, for which the growth inhibition is 20%.

For `Cc1nc2ccccc2nc1NNc1ccccc1`, the growth inhibition was 23%.
